Sm TGR inh = qHTS Assay for the Inhibitors of Schistosoma Mansoni Peroxiredoxins; Schistosoma mansoni thioredoxin glutathione reductase (TGR), Q962Y6; purified TGR, DTNB reduction, TNB absorbance 405 nm; Potency, µM (top dose mostly 114 µM), for inactives: top-dose activity change, negative = inhibition, actives largely listed as inhibitors; hit rate 3% among 360,000; note: nearly all actives have a fitted effect of over 60% in size
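Kinetic colorimetric format: TGR-catalysed, NADPH-driven DTNB reduction monitored via TNB absorbance. Enzyme dispensed at 20 nM; compound exposure 15 min at room temperature before reaction start.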
HCV inh = qHTS Assay for Inhibitors of Hepatitis C Virus (HCV); Huh7.5.1 HCVcc-Cre infection, luciferase reporter, 44 h; Potency, µM (titrated, usually from 41.8 µM), without a hit: at the top dose activity change, negative = inhibition, usual class: inhibitors; hit rate 3.4% among 340,000; AID 651820, 2012
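1,000 cells/well; 4 h culture; + compound; + HCVcc-Cre (~0.5 moi); 44 h; luciferase substrate, RT 15 min; read 15 sec.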
FMDV inh = High Throughput Screening for Foot and Mouth Disease Virus Antivirals. FMDV antiviral cell-based qHTS. Potency, µM (top dose mostly 57.9 µM), without a hit: top-dose activity change, negative = inhibition, hits mostly inhibitors. hit rate 1.2% among 410,000; calls by dose curve; tested in HEK293T cells; note: read-out not given here; nearly all actives have a fitted effect of over 45% in size
RE007 growth inh = qHTS Assay for Inhibitors of the HIV-1 protein Vpr; hit rate 0.21% among 360,000; S. pombe RE007 Vpr strain, BacTiter-Glo ATP luminescence, 24 h; Potency, µM (titrated, usually from 92.2 µM), without a hit: at the highest dose activity change, negative = less growth, most hits filed as inhibitors; active = well fitted falling curve with a large enough effect; inconclusive = small, poorly fitted or top-dose-only effect; inactive = no such curve, though single readings can be large or run the other way; note: nearly all actives have a fitted effect of over 50% in size
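Fission yeast strain RE007, carrying one chromosomally integrated HIV-1 vpr copy, was seeded at OD 0.01 in PMG+AL medium with 23 nL pinned compound. After 24 h at 30 °C and 99% humidity, viability was read by BacTiter-Glo luminescence.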
Lassa entry inh = qHTS for Inhibitors of binding or entry into cells for Lassa Virus | Lassa virus pseudotype entry inhibition, cell reporter | Potency, µM (doses to about 37.9 µM), for the others: at the highest dose activity change, negative = inhibition, most hits filed as inhibitors | hit rate 1.2% among 300,000 | AID 540256, 2011; calls by dose curve; tested in HEK293 cells; note: nearly all actives have a fitted effect of over 50% in size
MARV entry inh = qHTS for inhibitors of binding or entry into cells for Marburg Virus | Marburg virus pseudotyped entry inhibition, cell reporter | Potency, µM (top dose mostly 37.8 µM), without a hit: at the highest dose activity change, negative = inhibition, most hits filed as inhibitors | AID 540276, 2011 | hit rate 1.8% among 300,000; calls by dose curve; tested in HEK293 cells
* = called active by the depositor; [ ] = remark or other dose. Sampled rows, rich in hits. Any-hit rate of the full collection: about 7.2%. Unless noted, calls come from the whole dose curve; as a rule, active = well fitted curve in the direction sought with a large enough effect; inconclusive = small, poorly fitted or top-dose-only effect, or another doubt; inactive = no such curve, though single readings can be large; an effect the other way counts as inactive or inconclusive. % is set by controls: 0 for no effect and ±100 for the full control effect; potency is the fitted concentration of half-maximal effect.

For COc1cc(Cl)c(CN2CCOc3ccc(CN4CCCCC4CO)cc3C2)cc1OC (stereo unspecified) the results were FMDV inh -4%.
`CC(=O)OC1CC(OC(C)=O)[C@]2(C)C(CC(OC(C)=O)[C@]3(C)C2CC[C@@]2(C)C(c4ccoc4)OC(=O)C4O[C@]432)C1(C)C` (stereo partly specified) gave FMDV inh -16%.
`O=C(Nc1ccccc1F)c1ccc(CN2CCc3ccccc3C2)cc1` gave Sm TGR inh 1%, HCV inh 11µM*, FMDV inh -8% and RE007 growth inh 4%.
Screening Clc1ccccc1-c1nnc(SCc2nc(-c3ccccc3)no2)n1-c1ccccc1 returned Sm TGR inh 0%, FMDV inh 25µM*, Lassa entry inh inconclusive and MARV entry inh inconclusive.
For Cc1ccc2c(c1)NC(=O)C(CC(=O)NCCCN1CCCCC1)O2 (stereo unspecified) the results were Sm TGR inh 100µM*, HCV inh 20%, FMDV inh -2% and RE007 growth inh -5%.
`Oc1ccc(N2Cc3ccccc3C2)cc1` gave Sm TGR inh 22µM*, HCV inh 4%, FMDV inh 22%, RE007 growth inh -8%, Lassa entry inh inconclusive and MARV entry inh inconclusive.
`CN(C)c1ccc(NC(=O)c2cnsn2)cc1` gave Sm TGR inh 11%, HCV inh 22%, FMDV inh -58%, RE007 growth inh -13%, Lassa entry inh 7.1µM* and MARV entry inh inconclusive.
CN1C(=O)C(Cc2cccc3ccccc23)C(=O)N(C)C1=O was read as Sm TGR inh 14µM*, HCV inh 9%, FMDV inh -11%, RE007 growth inh -13%, Lassa entry inh 2% and MARV entry inh 5%.
Screening Cc1cccc(NC(=O)NC2COc3ccccc3C2)c1C (stereo unspecified) returned Sm TGR inh 15%, FMDV inh -20% and Lassa entry inh -26%[46.1 µM].
`Cc1cc(NC(=O)CSCC(=O)Nc2ccccc2Oc2ccccc2)no1` gave Sm TGR inh -4%, HCV inh inconclusive, FMDV inh inconclusive, RE007 growth inh -17%, Lassa entry inh inconclusive and MARV entry inh 2.8µM*.
`Nc1ccc2nn(-c3ccc(F)cc3)nc2c1` gave Sm TGR inh -5%, HCV inh -2%, FMDV inh 50% and RE007 growth inh -8%.
Screening COC(=O)C1=C(c2ccccc2OCc2ccccc2)C[C@@H]2CC[C@H]1N2C(=O)NCc1ccc(C(F)(F)F)cc1 returned Sm TGR inh -8%, HCV inh 10µM*, FMDV inh -18%, RE007 growth inh -9% and MARV entry inh 2%.
For Cc1ccc(/C=C2\C(=O)NC(=O)N2C)o1 the results were Sm TGR inh 35µM*, HCV inh 10%, FMDV inh -8%, RE007 growth inh -1%, Lassa entry inh inconclusive and MARV entry inh 6%[46.1 µM].
`CCn1c(-c2cccnc2)nc2cc(NC(=O)COC)cc(C(=O)N3CCc4ccccc4C3)c21` gave FMDV inh -17%.
`C/C(=N\NC(=O)CO/N=C(\C)c1cccs1)c1ccc(N)cc1` gave Sm TGR inh -2%, HCV inh -19%, FMDV inh -2% and RE007 growth inh -3%.
Screening COc1ccc(NC(=O)CN(C)C(=O)CSC(c2ccccc2)c2ccccc2)cc1 returned Sm TGR inh 12%, HCV inh 13µM*, FMDV inh -22% and RE007 growth inh 4%.
For O=C(COc1ccc(Cl)cc1)Nc1ccc(N2CCN(C(=O)c3ccco3)CC2)cc1 the results were Sm TGR inh -35%, HCV inh 10µM*, RE007 growth inh inconclusive, Lassa entry inh inconclusive and MARV entry inh inconclusive.
For O=Cc1ccc(N2Cc3ccccc3C2)cc1 the results were Sm TGR inh inconclusive, HCV inh 6%, FMDV inh 13%, RE007 growth inh 4%, Lassa entry inh inconclusive and MARV entry inh 1.3µM*.
For Cc1cnc(CNc2ncncc2-c2cccnc2)cn1 the results were FMDV inh -9%.
For Cc1[nH]nc2c1C(c1ccc(-c3ccccc3C#N)o1)C(C#N)=C(N)O2 (stereo unspecified) the results were Sm TGR inh 13µM*, HCV inh 0%, FMDV inh inconclusive, RE007 growth inh -6%, Lassa entry inh 18% and MARV entry inh -14%.
Screening CCCCCCCN(C(=O)CCl)c1cccc(C)c1 returned Sm TGR inh inconclusive, HCV inh 13µM*, FMDV inh 28µM*, RE007 growth inh 18%, Lassa entry inh 8% and MARV entry inh 3%.
Cc1ccc(-n2nc3ccc(N)cc3n2)cc1 was read as Sm TGR inh -24%, HCV inh inconclusive, FMDV inh 11%, RE007 growth inh -10%, Lassa entry inh 11µM* and MARV entry inh inconclusive.
For COc1ccc2cc3cc(C(=O)N4CC(C)CC(C)C4)oc3nc2c1 (stereo unspecified) the results were Sm TGR inh 1%, HCV inh -22%, FMDV inh 5% and RE007 growth inh -8%.
CC(=O)NC(CCS(C)(=O)=O)C(=O)Nc1cc(Cl)ccc1Cl (stereo unspecified) was read as Sm TGR inh -14%, HCV inh 10%, FMDV inh -7%, RE007 growth inh -16%, Lassa entry inh 1% and MARV entry inh 3%.
Screening CCc1ccc(-c2cc(C)no2)cc1S(=O)(=O)NCCCN1CCN(c2ccccc2)CC1 returned Sm TGR inh 18%, HCV inh 2µM*, FMDV inh inconclusive and RE007 growth inh -3%.
Screening O=C(O)c1ccc(N2Cc3ccccc3C2)cc1O returned Sm TGR inh inconclusive, HCV inh 6%, RE007 growth inh 1%, Lassa entry inh 11% and MARV entry inh 17%.

Screens (PubChem BioAssay)
